Statin myotox sup – suppression of simvastatin myotoxicity | C2C12 myotubes + simvastatin, ATP luminescence, 48 h; scaled: DMSO 0, geranylgeraniol control 100 | rescue of ATP level, % at 7.49 µM | 0.78% of 330,000 active;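 active means mean ATP rescue above about 67%, or every replicate alone reaching that limit, limit read from the data, passing the limit was not always enough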;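 further: myotubes were challenged with 10 µM simvastatin during compound exposure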
GSIS activator – primary screen for activators of insulin secretion dependent on glucose, INS-1E cells, GLuc reporter luminescence. INS-1E GLuc reporter insulin secretion, 2-3 h. activation, % at 16.6 µM. 0.61% of 370,000 active. AID 743287;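 active means lowest replicate activation of at least 40%, so every replicate reaches that level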;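 further: 0% = median of neutral control wells and 100% = median of IBMX positive control wells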
miR122 inh – inhibitors of miR-122 in Huh7 cells; 0.3% of 340,000 active; activation (reporter increase), % at 12.5 µM; AID 602342; Huh7 miR-122 Renilla luciferase sensor, 48 h; neutral wells = 0, positive control = 100;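 active means mean replicate activation score at least 90 and every replicate individually at or above 90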;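 further: higher luciferase means less miR-122 activity so hits act as miR-122 inhibitors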
Env fusion inh – blocks HIV Env-driven cell-cell fusion; HeLa-JRFL Env/CEM21 cell fusion, luciferase; inhibition, % at 12.3 µM; 1.1% of 360,000 active; AID 651610;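 active means mean replicate inhibition score of at least 50 and every replicate individually at or above 50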;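 further: 0% = plate neutral controls and 100% = maraviroc near 300 nM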
PAX8 inh HTS – PAX8 transcriptional activity inhibition; inhibition, % at 12.6 µM; 1.2% of 360,000 active; RMG-I TPO-luciferase reporter, SteadyGlo, 24 h; AID 652154;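 active means mean replicate inhibition at least 60% with every replicate also reaching 60%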;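 further: luciferase light reporting Pax8 driven TPO promoter activity; plate controls were median of neutral control wells for no effect and mitoxantrone controls for full effect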
EWS-Fli block – blocks EWS/Fli oncoprotein-driven transcription; inhibition, % at 12.6 µM; A673 NR0B1-luciferase reporter, viability-normalised; 0.67% of 350,000 active;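 active means mean inhibition of at least 50% after viability correction, with every replicate also passing that limit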;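 further: firefly luciferase signal divided by Alamar Blue viability fluorescence both relative to DMSO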
* = called active by the depositor; u = inconclusive; x = no result shown; ! = a repeat was not active; [ ] = another dose, or the depositor's remark. In the library only some 3.1% were active in any assay of this set; here they are far more common.

SMILES	Statin myotox sup	GSIS activator	miR122 inh	Env fusion inh	PAX8 inh HTS	EWS-Fli block
Cc1ccccc1-n1c(=O)n(Cc2ccccc2)c(=O)c2[nH]cnc21	20	x	x	-8	-24	13
CCN(CC)S(=O)(=O)c1cccc(C(=O)Nc2ccc(C#N)cc2)c1	-15	x	11	57*	x	x
Cc1cc(C)c(C#N)c(SCC(=O)N2CCCCC2)n1	x	x	0	4	-1	x
CCC(=O)NCCc1nc2ccccc2n1Cc1ccccc1	124*	x	-4	x	x	x
Cc1ccc(OCCCn2c(CO)nc3ccccc32)cc1	134*	-3	4	x	x	x
CCNc1ccc(C(=O)OCC(=O)NCc2ccccc2Cl)cc1[N+](=O)[O-]	x	59*	x	9	1	x
COc1ccc(NC(=O)Nc2ccc3c(c2)C(=O)N([C@@H](C)CO)C[C@H](C)[C@H](CN(C)Cc2ccccc2)OCCCC[C@H](C)O3)cc1	x	-26	-4[16.7 µM]	86*[16.7 µM]	14	9
N#C[C@H]1[C@@H](c2ccc(C#CC3CCCCC3)cc2)[C@H](CO)N1C(=O)Cc1ccccn1	14	0	x	2[16.7 µM]	18	-2
O=C(CC1C(=O)OCN1C(=O)OCc1ccccc1)OCC(=O)c1ccccc1 (configuration not stated)	103*	-4	1	x	x	x
CCOC(=O)c1oc2ccccc2c1COC(=O)CNC(=O)c1ccco1	-11	6	x	-9	-23	3
C[C@@H]1CN([C@@H](C)CO)C(=O)c2cc(NC(=O)Cc3ccccc3)ccc2O[C@H]1CN(C)S(=O)(=O)c1cccs1	13	-10	5[16.7 µM]	x	x	-5
C[C@H](CO)N1C[C@H](C)[C@@H](CN(C)Cc2ccc(Cl)c(Cl)c2)Oc2c(NC(=O)c3ccncc3)cccc2C1=O	14	-34	106*![16.7 µM]	-11[16.7 µM]	11	9
Cc1cccc(COC[C@H](CC(C)C)N2CCN(C(=O)c3ccc(C(F)(F)F)cc3)CCC2=O)c1	x	-43	x	42	17	-3
O=C(Nc1cccc(S(=O)(=O)Nc2ccccc2F)c1)c1ccc2ccccc2n1	x	14	x	0	2	8
Cc1nnc(N2C(=O)c3cccc4cccc(c34)C2=O)s1	x	18	5	x	x	x
Cn1cccc1C(=O)OCC(=O)NCCc1ccc(S(N)(=O)=O)cc1	-6	4	x	72*	11	-3
O=c1c2c([nH]c3ccc(Br)cc13)CCCC2	126*	x	4	x	x	x
COc1ccc(NC(=O)Nc2cccc3c2O[C@@H](CN(C)Cc2ccc4c(c2)OCO4)[C@H](C)CN([C@H](C)CO)C3=O)cc1	4	-7	22[16.7 µM]	-8[16.7 µM]	9	x
CCCCn1c(SCC(=O)Nc2nnc(C(C)C)s2)nc2c1c(=O)n(C)c(=O)n2C	-13	-20	-7	55*	x	x
O=C1C(=C(O)c2ccccc2)C(=O)c2ccccc21	-27	0	-5	x	x	-8
CO[C@@H]1CN(C)C(=O)c2cc(NC(=O)NC3CCCCC3)ccc2OC[C@@H](C)N(C)C[C@H]1C	-14	11	x	8[16.7 µM]	-1	4
COc1ccc(NC(=O)Nc2ccc3c(c2)C(=O)N([C@@H](C)CO)C[C@@H](C)[C@@H](CN(C)C(=O)Nc2ccccc2)OCCCC[C@H](C)O3)cc1	-7	8	17[16.7 µM]	11[16.7 µM]	-6	-14
CC(=O)Oc1ccccc1Cn1c(C)c(C(=O)NCc2ccc(Cl)c(Cl)c2)sc1=O	13	-35	x	-5	7	3
C[C@@H]1CCCCO[C@H](CN(C)Cc2ccc(Cl)c(Cl)c2)[C@@H](C)CN([C@@H](C)CO)C(=O)c2cc(NC(=O)Nc3ccc(F)cc3)ccc2O1	x	-9	0[16.7 µM]	u	89*	3
CN1CCN(C2Cc3ccccc3Sc3ccc(Cl)cc32)CC1 (configuration not stated)	-15	x	-5	11	-7	11
SMILES	Statin myotox sup	GSIS activator	miR122 inh	Env fusion inh	PAX8 inh HTS	EWS-Fli block
C[C@@H]1CCCCO[C@@H](CN(C)Cc2ccc(Cl)c(Cl)c2)[C@H](C)CN([C@@H](C)CO)C(=O)c2cc(NC(=O)Cc3ccccc3)ccc2O1	106*	-16	-17[16.7 µM]	-55[16.7 µM]	87*	9
Cc1cc(C(=O)Nc2ccc(Cl)cc2)c(C)n1-c1ccccc1	x	7	17	-160	26	58*
C=CCn1c(SCC(=O)NCc2ccc3c(c2)OCO3)nc2scc(-c3ccc(F)cc3)c2c1=O	2	112*	1	107*	-2	x
O=C(c1ccccc1)N1C[C@H]2[C@@H](c3ccccc31)[C@H](CO)N2Cc1cc(F)ccc1F	24	1	5[16.7 µM]	x	10	3
CC(C)NC(=O)N(C)C[C@@H]1Oc2c(NS(=O)(=O)c3ccccc3)cccc2C(=O)N([C@H](C)CO)C[C@H]1C	-5	11	2[16.7 µM]	x	1	7
Cc1ccnc2nc(C(=O)OCC(=O)c3ccccc3)nn12	112*	2	-1	10	19	9
CCN(CC)CCn1c(=N)n(CCOc2ccccc2)c2ccccc21	-92	41	0	56*	x	x
CC1(C)CC(=O)C2=C(C1)OC(c1ccncc1)C(C#N)=C2N (configuration not stated)	4	x	-5	-3	19	x
CC(C)n1c(N)c(C#N)c2ccc([N+](=O)[O-])cc2c1=O	x	103*	-4	15	-17	8
CN1C2CCC1/C(=C\c1ccccc1)C(=O)/C2=C\c1ccccc1	67*	x	-4	-253	x	x
Cc1csc(NC(=O)CSc2nnc(CCNC(=O)c3cccs3)n2C)n1	98*	x	-4	-33	15	x

High-throughput results deposited in PubChem BioAssay by Broad Institute.
